# Data from PubChem BioAssay AID1159580 (chemical genetic matrix, 2015).
# Hit rate of the full screen: of about 5,500 compounds, about 2,000 (36%) were called active. Inconclusive results (about 18%) are left out. The list shows a part of the results. Unmarked numbers belong to inactive results. No stated cut-off is given here; in the data, active means normalized growth mostly below about 0.91 (no sharp cut-off); inconclusive means no clear call, values can overlap the other calls; inactive means mostly above about 0.92.
# Test: chemical genetic growth profiling, strain panel (AID 1159580);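 further: tested at 20 µM; growth read once vehicle control cultures reached saturation at 30 °C; 1 = growth at the plate median or of vehicle wells; lower values mean less growth of the strain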
# Details: growth OD
smiles,measurement,setting,value
CC(=O)OC1CCC2C3CCc4cc(O)ccc4C3CCC12C (stereo unspecified),normalized growth,"S. cerevisiae deletion strains, locus YJR075W, strain HOC1, active compounds read low",0.919
same,normalized growth,"S. cerevisiae deletion strains, locus YKL009W, strain mrt4, active compounds read low",0.923
same,normalized growth,"S. cerevisiae deletion strains, locus YKL068W, active compounds read low",1.01
same,normalized growth,"S. cerevisiae deletion strains, locus YKL085W, strain MDH1 (second series), active compounds read low",0.98
same,normalized growth,"S. cerevisiae deletion strains, locus YKL085W, strain MDH1, active compounds read low",0.98
same,normalized growth,"S. cerevisiae deletion strains, locus YKL160W, strain elf1, active compounds read low",0.904
same,normalized growth,"S. cerevisiae deletion strains, locus YKL190W, strain CNB1, active compounds read low",1.01
same,normalized growth,"S. cerevisiae deletion strains, locus YKR001C, strain vps1, active compounds read low",0.977
same,normalized growth,"S. cerevisiae deletion strains, locus YKR026C, strain gcn3, active compounds read low",0.998
same,normalized growth,"S. cerevisiae deletion strains, locus YKR091W, strain srl3, active compounds read low",1
same,normalized growth,"S. cerevisiae deletion strains, locus YLL001W, strain dnm1, active compounds read low",0.963
same,normalized growth,"S. cerevisiae deletion strains, locus YLL026W, active compounds read low",0.996
same,normalized growth,"S. cerevisiae deletion strains, locus YLL041C, strain sdh2, active compounds read low",1.02
same,normalized growth,"S. cerevisiae deletion strains, locus YLR027C, strain aat2, active compounds read low",0.976
same,normalized growth,"S. cerevisiae deletion strains, locus YLR039C, strain RIC1, active compounds read low",0.86
same,normalized growth,"S. cerevisiae deletion strains, locus YLR058C, strain SHM2, active compounds read low",0.971
same,normalized growth,"S. cerevisiae deletion strains, locus YLR102C, strain apc9, active compounds read low",1.02
same,normalized growth,"S. cerevisiae deletion strains, locus YLR113W, strain HOG1, active compounds read low",0.918
same,normalized growth,"S. cerevisiae deletion strains, locus YLR221C, strain rsa3, active compounds read low",0.949
same,normalized growth,"S. cerevisiae deletion strains, locus YLR258W, strain gsy2, active compounds read low",0.978
same,normalized growth,"S. cerevisiae deletion strains, locus YLR262C, strain YPT6 (second series), active compounds read low",0.856 (active)
same,normalized growth,"S. cerevisiae deletion strains, locus YLR262C, strain YPT6, active compounds read low",0.832
same,normalized growth,"S. cerevisiae deletion strains, locus YLR268W, strain sec22, active compounds read low",0.97
same,normalized growth,"S. cerevisiae deletion strains, locus YLR320W, strain mms22, active compounds read low",0.922
same,normalized growth,"S. cerevisiae deletion strains, locus YLR330W, strain CHS5, active compounds read low",1.02
same,normalized growth,"S. cerevisiae deletion strains, locus YLR342W, strain FKS1 (second series), active compounds read low",0.891
same,normalized growth,"S. cerevisiae deletion strains, locus YLR342W, strain FKS1, active compounds read low",0.886 (active)
same,normalized growth,"S. cerevisiae deletion strains, locus YLR357W, strain rsc2, active compounds read low",0.848 (active)
same,normalized growth,"S. cerevisiae deletion strains, locus YLR370C, strain arc18, active compounds read low",0.98
same,normalized growth,"S. cerevisiae deletion strains, locus YLR371W, strain rom2, active compounds read low",1.01
same,normalized growth,"S. cerevisiae deletion strains, locus YLR384C, strain iki3, active compounds read low",0.964
same,normalized growth,"S. cerevisiae deletion strains, locus YLR418C, strain cdc73, active compounds read low",0.941
same,normalized growth,"S. cerevisiae deletion strains, locus YML016C, strain PPZ1, active compounds read low",1
same,normalized growth,"S. cerevisiae deletion strains, locus YML032C, strain rad52, active compounds read low",0.954
same,normalized growth,"S. cerevisiae deletion strains, locus YML120C, strain ndi1, active compounds read low",0.98
same,normalized growth,"S. cerevisiae deletion strains, locus YML124C, strain tub3, active compounds read low",1.01
same,normalized growth,"S. cerevisiae deletion strains, locus YMR058W, strain fet3, active compounds read low",0.983
same,normalized growth,"S. cerevisiae deletion strains, locus YMR078C, strain ctf18, active compounds read low",1.02
same,normalized growth,"S. cerevisiae deletion strains, locus YMR125W, strain sto1, active compounds read low",0.927
same,normalized growth,"S. cerevisiae deletion strains, locus YMR129W, active compounds read low",1.01
same,normalized growth,"S. cerevisiae deletion strains, locus YMR205C, strain PFK2, active compounds read low",0.954
same,normalized growth,"S. cerevisiae deletion strains, locus YMR223W, strain ubp8, active compounds read low",0.969
same,normalized growth,"S. cerevisiae deletion strains, locus YMR231W, strain pep5, active compounds read low",1.01
same,normalized growth,"S. cerevisiae deletion strains, locus YMR263W, strain SAP30, active compounds read low",0.919
same,normalized growth,"S. cerevisiae deletion strains, locus YMR307W, strain GAS1, active compounds read low",0.54 (active)
same,normalized growth,"S. cerevisiae deletion strains, locus YNL067W, strain RPL9B, active compounds read low",0.945
same,normalized growth,"S. cerevisiae deletion strains, locus YNL071W, strain lat1, active compounds read low",0.994
same,normalized growth,"S. cerevisiae deletion strains, locus YNL153C, strain GIM3, active compounds read low",0.891
same,normalized growth,"S. cerevisiae deletion strains, locus YNL183C, strain NPR1, active compounds read low",0.885
same,normalized growth,"S. cerevisiae deletion strains, locus YNL209W, strain ssb2, active compounds read low",0.982
same,normalized growth,"S. cerevisiae deletion strains, locus YNL233W, strain BNI4, active compounds read low",0.806 (active)
same,normalized growth,"S. cerevisiae deletion strains, locus YNL248C, strain rpa49, active compounds read low",0.975
same,normalized growth,"S. cerevisiae deletion strains, locus YNL250W, strain rad50, active compounds read low",1.01
same,normalized growth,"S. cerevisiae deletion strains, locus YNL271C, strain bni1, active compounds read low",1.02
same,normalized growth,"S. cerevisiae deletion strains, locus YNL298W, strain CLA4, active compounds read low",0.973
same,normalized growth,"S. cerevisiae deletion strains, locus YNL307C, strain MCK1, active compounds read low",1
same,normalized growth,"S. cerevisiae deletion strains, locus YNL322C, strain KRE1 (second series), active compounds read low",0.973
same,normalized growth,"S. cerevisiae deletion strains, locus YNL322C, strain KRE1, active compounds read low",0.963
same,normalized growth,"S. cerevisiae deletion strains, locus YNR049C, strain mso1, active compounds read low",1.01
same,normalized growth,"S. cerevisiae deletion strains, locus YNR052C, strain pop2, active compounds read low",1.01
same,normalized growth,"S. cerevisiae deletion strains, locus YOL006C, strain TOP1, active compounds read low",0.942
same,normalized growth,"S. cerevisiae deletion strains, locus YOL012C, strain htz1",1.3
same,normalized growth,"S. cerevisiae deletion strains, locus YOL147C, strain pex11, active compounds read low",1.02
same,normalized growth,"S. cerevisiae deletion strains, locus YOR001W, strain rrp6, active compounds read low",0.966
same,normalized growth,"S. cerevisiae deletion strains, locus YOR061W, strain CKA2, active compounds read low",1
same,normalized growth,"S. cerevisiae deletion strains, locus YOR069W, strain VPS5, active compounds read low",1.01
same,normalized growth,"S. cerevisiae deletion strains, locus YOR070C, strain gyp1, active compounds read low",0.989
same,normalized growth,"S. cerevisiae deletion strains, locus YOR080W, strain dia2, active compounds read low",0.998
same,normalized growth,"S. cerevisiae deletion strains, locus YOR083W, strain WHI5, active compounds read low",0.904
same,normalized growth,"S. cerevisiae deletion strains, locus YOR106W, strain vam3, active compounds read low",0.94
same,normalized growth,"S. cerevisiae deletion strains, locus YOR136W, strain idh2, active compounds read low",0.994
same,normalized growth,"S. cerevisiae deletion strains, locus YOR144C, strain elg1, active compounds read low",1
same,normalized growth,"S. cerevisiae deletion strains, locus YOR184W, strain ser1, active compounds read low",0.945
same,normalized growth,"S. cerevisiae deletion strains, locus YOR231W, strain MKK1, active compounds read low",0.96
same,normalized growth,"S. cerevisiae deletion strains, locus YOR265W, strain rbl2, active compounds read low",0.998
same,normalized growth,"S. cerevisiae deletion strains, locus YOR270C, strain vph1, active compounds read low",0.924
same,normalized growth,"S. cerevisiae deletion strains, locus YOR290C, strain snf2, active compounds read low",0.971
same,normalized growth,"S. cerevisiae deletion strains, locus YOR316C, strain cot1, active compounds read low",1.02
same,normalized growth,"S. cerevisiae deletion strains, locus YPL051W, strain arl3, active compounds read low",0.959
same,normalized growth,"S. cerevisiae deletion strains, locus YPL055C, strain LGE1, active compounds read low",0.842
same,normalized growth,"S. cerevisiae deletion strains, locus YPL078C, strain atp4, active compounds read low",0.91
same,normalized growth,"S. cerevisiae deletion strains, locus YPL106C, strain sse1, active compounds read low",0.848 (active)
same,normalized growth,"S. cerevisiae deletion strains, locus YPL240C, strain hsp82, active compounds read low",1.01
same,normalized growth,"S. cerevisiae deletion strains, locus YPL241C, strain CIN2, active compounds read low",1.02
same,normalized growth,"S. cerevisiae deletion strains, locus YPL256C, strain CLN2, active compounds read low",0.931
same,normalized growth,"S. cerevisiae deletion strains, locus YPR119W, strain clb2, active compounds read low",1
same,normalized growth,"S. cerevisiae deletion strains, locus YPR141C, strain kar3, active compounds read low",1.02
same,normalized growth,"S. cerevisiae deletion strains, locus YPR163C, strain tif3, active compounds read low",1.03
same,normalized growth,"S. cerevisiae deletion strains, locus YPR167C, strain met16, active compounds read low",1.01
same,normalized growth,"S. cerevisiae deletion strains, strain wtn01, active compounds read low",0.995
same,normalized growth,"S. cerevisiae strains, strain wild type, active compounds read low",0.967
